Screening data (PubChem BioAssay)
This is a sample that favours compounds with a hit; in the whole collection about 2.4% have one here.
D2 PAM-1: positive allosteric modulators of human D2 dopamine receptor; P14416; AID 624464; potentiation, % (no concentration beside the values); DiscoveRx D2 beta-arrestin cells, luminescence, 90 min; 100% = 57 uM dopamine signal; 0.23% of 360,000 active; in the data active means potentiation above about 50%; inconclusive means mostly about 30% to 49%
Target sequence (P14416 whole entry, looked up): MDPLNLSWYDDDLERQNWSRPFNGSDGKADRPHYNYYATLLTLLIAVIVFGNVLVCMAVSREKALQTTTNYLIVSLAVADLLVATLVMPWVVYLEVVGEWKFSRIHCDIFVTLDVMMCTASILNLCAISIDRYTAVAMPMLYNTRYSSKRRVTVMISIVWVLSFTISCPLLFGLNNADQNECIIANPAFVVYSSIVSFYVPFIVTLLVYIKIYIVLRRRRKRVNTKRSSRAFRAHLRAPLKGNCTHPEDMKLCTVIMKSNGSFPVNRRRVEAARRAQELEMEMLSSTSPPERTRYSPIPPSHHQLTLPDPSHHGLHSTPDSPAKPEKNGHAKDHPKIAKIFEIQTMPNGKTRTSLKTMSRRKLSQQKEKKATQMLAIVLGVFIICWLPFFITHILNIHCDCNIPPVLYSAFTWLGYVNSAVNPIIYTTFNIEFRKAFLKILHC
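PathHunter D2 cells, attached overnight at 37 deg C, received compound in DMSO plus dopamine at EC20 (50 nM final) for 90 min at 37 deg C. Beta-arrestin recruitment was read as luminescence after 1 h with detection reagent at ambient temperature.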
D2 ag-1: agonists of human D2 dopamine receptor (beta-arrestin); P14416; DiscoveRx PathHunter D2 beta-arrestin, luminescence, 90 min; 100% = 57 uM dopamine signal; activation, % (test concentration not listed); 0.084% of 360,000 active; AID 624465; in the data active means activation above about 40%; inconclusive means between about 15% and that limit
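DiscoveRx PathHunter D2 beta-arrestin cells (2,100/well) attached overnight, then compound-stimulated 90 min at 37 C in HBSS/10 mM HEPES/0.1% Tween-20 buffer; beta-galactosidase complementation read by luminescence after 1 h at ambient temperature. Dopamine 57 uM final (EC100) as control.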
D2 ag-2: agonists of human D2 dopamine receptor. 0.53% of 340,000 active. activation, % at 2 µM. HEK293 T-REx D2 cells, calcium flux agonist mode. AID 485358;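 active means activation over 3 SD above normal in the single-dose calcium agonist read, cut at about 30% in these data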
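In this primary screen, compounds producing a positive calcium signal within 180 s of addition to tetracycline-induced, force-coupled HEK293 Trex D2 cells are flagged; cells are dye-loaded with a no-wash calcium kit beforehand.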
D2 antag: antagonists of human D2 dopamine receptor; inhibition, % at 10 µM; P14416; AID 485344; HEK293 TREx D2 cells, calcium flux, dopamine EC80; 2% of 340,000 active; in the data active means inhibition above about 30%; inactive means below that, where a call was filed
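Measurement of antagonist activity uses fluorescent calcium dye in inducible HEK293 T-REx D2 cells: 10 s baseline, compound addition with 180 s read, EC80 dopamine addition with a further 180 s read.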
D2 PAM-2: positively modulates the human D2 dopamine receptor allosterically; HEK293 T-REx D2, calcium flux, EC20 dopamine potentiation; 0.34% of 340,000 active; AID 485347; potentiation, % at 10 µM;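 active means potentiation over 3 SD above the plate norm, cut at about 30% in these data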
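Using a no-wash calcium dye in inducible, force-coupled HEK293 Trex cells expressing D2, we tracked fluorescence each second for 180 s after compound, then for 180 s after EC20 dopamine to detect augmented signalling.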
Of the large screens only hits and unclear results are named; the others gave an inactive call; ! = a repeat was not active.

Cc1nc(N2CCc3ccccc3C2)[nH]c(=O)c1Cc1ccccc1	none
COc1ccc(CCN(C)CC(O)COc2ccc(C(C)=O)cc2OC)cc1OC (stereo unspecified)	D2 antag 36.0
CCCC12CN3CCN(CC(C3)/C1=N\NC(=O)Nc1ccccc1)C2	D2 antag 53.9
COc1ccc(OC)c(-c2csc(NC(=O)Cn3[nH]c(=O)c4ccccc4c3=O)n2)c1	D2 antag 31.9
CC(C)C(NC(=O)c1ccc(C(C)(C)C)cc1)C(=O)Nc1cccc(S(N)(=O)=O)c1 (stereo unspecified)	D2 PAM-2 37.2
CC1CCCCN1C(=O)Cn1nnc(-c2cccnc2)n1 (stereo unspecified)	D2 antag 32
CC1CCN(CCCOc2ccc(OCc3ccccc3)cc2)CC1	none
CN(C)c1ccc(/C=C/C(=O)c2ccc3c(c2)OCO3)cc1	D2 ag-2 68.4
Cc1cc2oc(C(=O)N(Cc3ccc(N(C)C)cc3)CC3CCCO3)c(C)c2cc1Cl (stereo unspecified)	none (no result: D2 PAM-1, D2 ag-1, D2 ag-2, D2 antag)
CCOC(=O)C1CCN(C/C=C/c2ccccc2[N+](=O)[O-])CC1	D2 antag 48
CCOc1ccc(NC(=O)CN2C(=O)CC(C)Sc3ccccc32)cc1 (stereo unspecified)	none (no result: D2 PAM-1, D2 ag-1, D2 antag)
CCC(C)(C)C(=O)Nc1nnc(CCc2ccccc2)s1	D2 antag 44
CC1=C(C(=O)OCc2ccccc2)C(c2cccc(F)c2)NC(=O)N1 (stereo unspecified)	D2 PAM-1 72, D2 ag-1 44
CCCS(=O)(=O)N1CCC(C(=O)N2CCC(Cc3ccccc3)CC2)CC1	none
O=C(CCc1ccc(Oc2cc([N+](=O)[O-])cc([N+](=O)[O-])c2)cc1)N1CCCCCC1	D2 PAM-1 75, D2 ag-1 inconclusive, D2 antag 37
CC1CC(C)(C)N(C(=O)CN2CCN(C)CC2)c2ccccc21 (stereo unspecified)	none
CCc1ccc(S(=O)(=O)c2nnn3c2nc(N2CCOCC2)c2ccccc23)cc1	D2 PAM-2 32
Fc1ccccc1NC(=S)N1CCN(c2ccccn2)CC1	none
CCCCNC(=O)Nc1ccc2c(c1)N(C)C(=O)c1ccccc1S2	D2 antag 46
Cc1ccc2c(nc3s/c(=C\c4ccc(-c5ccccc5C(=O)O)o4)c(=O)n32)c1C	D2 ag-2 39.7
CC1CC(C)CN(c2ccc(-n3cnnn3)cc2[N+](=O)[O-])C1 (stereo unspecified)	none
Cc1ccc(C(=O)NNC(=O)c2csc(N3CCOCC3)n2)o1	none
O=C(CSc1ncc2c(n1)-c1ccccc1N(Cc1ccc(F)cc1)S2(=O)=O)c1ccc(Cl)cc1	none (no result: D2 PAM-1, D2 ag-1, D2 antag)
CCc1c(C)sc2nc(C(C)C)nc(SCC(=O)N3CCc4ccccc4C3)c12	D2 antag 43.7
Cc1ccccc1NC(=O)CC1SC(=Nc2ccc(O)cc2)NC1=O (stereo unspecified)	none
O=C(Nc1ccc2nc(SCC(=O)N3CCCC3)sc2c1)c1cccc(F)c1	none (no result: D2 PAM-1, D2 ag-1, D2 antag)
Cc1ccc(C(=O)N2CCN(Cc3ccc4c(c3)OCO4)CC2)c(Cl)c1	D2 antag 72.6
Cc1ccc(NC(=O)CSc2nc3nccnc3c(=O)n2CCc2c[nH]c3ccccc23)c(C)c1	none (no result: D2 PAM-1, D2 ag-1, D2 antag)
O=C(CSC1=NS(=O)(=O)c2cc(F)ccc2N1)NCCc1ccccc1	D2 ag-2 36.0
CS(=O)(=O)N(CC(=O)Nc1ccc2c(c1)OCCO2)c1ccc2c(c1)OCO2	D2 PAM-2 47.6
COc1ccc(Cl)cc1NC(=O)NCCc1c(C)nn(C)c1C	none (no result: D2 PAM-1, D2 ag-1, D2 antag)
Cn1cccc1C(=O)OCC(=O)N1CC(=O)Nc2ccccc21	D2 antag 33.7
Cn1c(=O)c2c(nc(NCC3CCCO3)n2Cc2ccccc2)n(C)c1=O (stereo unspecified)	D2 PAM-2 40.3
Cc1ccc(S(=O)(=O)NC(=O)NCCCCNC(=O)NS(=O)(=O)c2ccc(C)cc2)cc1	none
Cc1ccc(N=Cc2c(O)c3ccccc3n(C)c2=O)cc1	none
CC(=O)Nc1ccc(NC(=O)CSc2ncnn2-c2ccccc2)cc1	D2 PAM-2 31.0
CC(C)N(C(=O)N1CCN(c2ccnc3cc(Cl)ccc23)CC1)C(C)C	D2 antag 30.5
COc1ccc(NC(=O)C(NC(=O)/C=C\c2ccc3c(c2)OCO3)c2ccccc2)cc1 (stereo unspecified)	none (no result: D2 PAM-1, D2 ag-1, D2 antag)
COCCn1c(=O)[nH]c2cc(C(=O)OC)ccc2c1=O	none
CCN(CC)c1nn2c(=O)c(C(=O)NCc3ccc(OC)cc3OC)cnc2s1	none (no result: D2 PAM-1, D2 ag-1, D2 antag, D2 PAM-2)
CCOC(=O)C1CCCN(Cc2ccc(-c3ccccc3)cc2)C1 (stereo unspecified)	D2 antag 57.9
CCc1cc(=O)n2[nH]c(C)c(-c3ccc(OC)cc3)c2n1	D2 antag 34
CNC[C@@H]1OCc2cnnn2CCCC(=O)N([C@H](C)CO)C[C@H]1C	none (no result: D2 ag-2, D2 antag, D2 PAM-2)
CN(C)CCNC(=O)C(=O)c1c(-c2ccccc2)cc2ccccn12	none
Cc1ccc(CCNC(=O)CN2C(=O)COc3ccc(S(=O)(=O)N4CCCCCC4)cc32)cc1	none (no result: D2 PAM-1, D2 ag-1, D2 antag)
CSc1ccc(CNC(=O)C2CCCN(S(=O)(=O)N(C)c3ccc(F)cc3)C2)cc1 (stereo unspecified)	none (no result: D2 PAM-1, D2 ag-1, D2 antag)
Cc1[nH]c2ccccc2c1C(=O)CN1CCN(C2CCCCC2)CC1	D2 antag 58 (no result: D2 PAM-1, D2 ag-1)
O=C(O)c1ccccc1-c1ccccc1C(=O)NNc1ccccc1	D2 ag-2 37.2
CCN1CCN(C(=O)c2ccc(Sc3ccccc3Cl)c([N+](=O)[O-])c2)CC1	none
Cn1c2c(c(=O)n(C)c1=O)C1(C(=O)Nc3ccccc31)C(C#N)=C(N)O2 (stereo unspecified)	D2 PAM-1 54 (no result: D2 ag-2, D2 antag, D2 PAM-2)
COc1ccc(SCCC(=O)NCc2ccncc2)cc1	D2 antag 32.1
O=C(N/N=C/c1ccccc1[N+](=O)[O-])c1cccs1	none
COc1cccc(/C(O)=C2/C(=O)C(=O)N(c3ccccn3)C2c2ccc(OC)c(OC)c2)c1 (stereo unspecified)	D2 antag 32
COc1cc(NC(=O)CCc2c(C)nc3c4c(C)cc(C)nc4nn3c2C)cc(OC)c1	none (no result: D2 PAM-1, D2 ag-1, D2 antag)
CCOc1ccc(NC(=S)NCc2ccc3[nH]c(C)cc3c2)cc1	none
O=C(CCCN1CCC(C(=O)c2ccc(F)cc2)CC1)c1ccc(F)cc1	D2 antag 71
COc1ccc(C(=O)Nc2ccccc2SCc2cc(=O)n3nc(C)sc3n2)cc1OC	none
CN(CC(=O)Nc1ccc(Cl)c(C(F)(F)F)c1)C(=O)c1cccs1	none
Cc1cc(NC(=O)c2cc(-c3ccccc3Cl)nc3ccccc23)no1	D2 PAM-2 32.0
COc1cccc(NC(=O)CSc2nccn2-c2cccc(OC)c2)c1	none
CC(C)OCCCNC(=O)c1ccc2c(c1)NC(=O)c1ccccc1S2	D2 PAM-2 37!
CCOC(=O)C1CCCN(Cc2nc(Cc3cccc(F)c3)no2)C1 (stereo unspecified)	none
